From PubChem BioAssay (NCATS)
Inconclusive results are not listed. Calls of active or inactive are those of the source. Unless noted, the call rests on the fitted dose curve; in most records, active means well fitted curve in the direction sought with a large enough effect; inconclusive means small, poorly fitted or top-dose-only effect, or another doubt; inactive means no such curve, though single readings can be large; an effect the other way counts as inactive or inconclusive.

Legend:
[1] = Cytometry Cell-Based qHTS for Inhibitors of the mTORC1 Signaling Pathway in MEF cells (AID 2668);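 further: Tsc2-/- p53-/- mouse embryonic fibroblasts stably re-expressing wild-type Tsc2; percent cells positive for phospho-rpS6 Ser235/236 relative to propidium iodide stain; series mostly up to about 38 µM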
How it was run: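 WT MEFs (Tsc2-/-, p53-/- stably re-expressing WT Tsc2) in DMEM + 10% FBS received compounds 24 hrs after plating, for 24 hrs at 37 degree Celsius. Fixed cells stained with Alexa-488 anti-phospho-rpS6 Ser235/236 and propidium iodide; laser-scanning cytometry read-out.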

[2] = molecular target: Ubiquitin carboxyl-terminal hydrolase 2 (Homo sapiens) (UniProt O75604); assay: qHTS Validation Assay for Inhibitors of Ubiquitin-specific Protease USP2a Using CHOP2 as the Reporter (AID 463106)
Ubiquitin carboxyl-terminal hydrolase 2 (Homo sapiens), sequence (O75604 whole entry, looked up): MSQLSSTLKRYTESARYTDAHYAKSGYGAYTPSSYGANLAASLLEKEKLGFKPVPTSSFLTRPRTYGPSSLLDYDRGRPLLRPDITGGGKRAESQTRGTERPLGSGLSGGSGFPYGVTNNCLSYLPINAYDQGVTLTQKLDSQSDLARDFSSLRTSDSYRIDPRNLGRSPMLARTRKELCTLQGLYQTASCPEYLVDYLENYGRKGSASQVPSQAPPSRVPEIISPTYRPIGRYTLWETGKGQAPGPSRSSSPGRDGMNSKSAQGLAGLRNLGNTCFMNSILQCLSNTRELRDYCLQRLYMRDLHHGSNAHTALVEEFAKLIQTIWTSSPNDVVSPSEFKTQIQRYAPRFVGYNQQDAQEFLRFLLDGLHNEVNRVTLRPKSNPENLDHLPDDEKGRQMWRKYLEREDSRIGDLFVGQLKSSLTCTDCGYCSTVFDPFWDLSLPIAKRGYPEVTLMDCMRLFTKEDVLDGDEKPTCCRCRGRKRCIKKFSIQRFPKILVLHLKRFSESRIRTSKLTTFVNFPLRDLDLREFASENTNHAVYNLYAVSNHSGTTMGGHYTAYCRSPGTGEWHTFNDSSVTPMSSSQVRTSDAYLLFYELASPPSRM
How it was run: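 Fluorescence read-out at Ex 485nm/Em 531nm after 60min RT, following addition of 25nM Ub-CHOP2 plus 25nM reporter substrate to USP2 core (10nM) pretreated 30min with compound. Data normalized to NEM full inhibition; concentration-response curves fitted.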

[3] = molecular target: DNA polymerase III PolC-type (Bacillus subtilis (strain 168)) (UniProt P13267); assay: qHTS Validation Assay for the Inhibitors of DNA Replication in Gram-Positive Bacteria (AID 485295);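 further: PicoGreen fluorescence of double-stranded DNA made on primed circular M13 template; series mostly up to about 57 µM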
DNA polymerase III PolC-type (Bacillus subtilis (strain 168)), sequence (P13267 whole entry, looked up): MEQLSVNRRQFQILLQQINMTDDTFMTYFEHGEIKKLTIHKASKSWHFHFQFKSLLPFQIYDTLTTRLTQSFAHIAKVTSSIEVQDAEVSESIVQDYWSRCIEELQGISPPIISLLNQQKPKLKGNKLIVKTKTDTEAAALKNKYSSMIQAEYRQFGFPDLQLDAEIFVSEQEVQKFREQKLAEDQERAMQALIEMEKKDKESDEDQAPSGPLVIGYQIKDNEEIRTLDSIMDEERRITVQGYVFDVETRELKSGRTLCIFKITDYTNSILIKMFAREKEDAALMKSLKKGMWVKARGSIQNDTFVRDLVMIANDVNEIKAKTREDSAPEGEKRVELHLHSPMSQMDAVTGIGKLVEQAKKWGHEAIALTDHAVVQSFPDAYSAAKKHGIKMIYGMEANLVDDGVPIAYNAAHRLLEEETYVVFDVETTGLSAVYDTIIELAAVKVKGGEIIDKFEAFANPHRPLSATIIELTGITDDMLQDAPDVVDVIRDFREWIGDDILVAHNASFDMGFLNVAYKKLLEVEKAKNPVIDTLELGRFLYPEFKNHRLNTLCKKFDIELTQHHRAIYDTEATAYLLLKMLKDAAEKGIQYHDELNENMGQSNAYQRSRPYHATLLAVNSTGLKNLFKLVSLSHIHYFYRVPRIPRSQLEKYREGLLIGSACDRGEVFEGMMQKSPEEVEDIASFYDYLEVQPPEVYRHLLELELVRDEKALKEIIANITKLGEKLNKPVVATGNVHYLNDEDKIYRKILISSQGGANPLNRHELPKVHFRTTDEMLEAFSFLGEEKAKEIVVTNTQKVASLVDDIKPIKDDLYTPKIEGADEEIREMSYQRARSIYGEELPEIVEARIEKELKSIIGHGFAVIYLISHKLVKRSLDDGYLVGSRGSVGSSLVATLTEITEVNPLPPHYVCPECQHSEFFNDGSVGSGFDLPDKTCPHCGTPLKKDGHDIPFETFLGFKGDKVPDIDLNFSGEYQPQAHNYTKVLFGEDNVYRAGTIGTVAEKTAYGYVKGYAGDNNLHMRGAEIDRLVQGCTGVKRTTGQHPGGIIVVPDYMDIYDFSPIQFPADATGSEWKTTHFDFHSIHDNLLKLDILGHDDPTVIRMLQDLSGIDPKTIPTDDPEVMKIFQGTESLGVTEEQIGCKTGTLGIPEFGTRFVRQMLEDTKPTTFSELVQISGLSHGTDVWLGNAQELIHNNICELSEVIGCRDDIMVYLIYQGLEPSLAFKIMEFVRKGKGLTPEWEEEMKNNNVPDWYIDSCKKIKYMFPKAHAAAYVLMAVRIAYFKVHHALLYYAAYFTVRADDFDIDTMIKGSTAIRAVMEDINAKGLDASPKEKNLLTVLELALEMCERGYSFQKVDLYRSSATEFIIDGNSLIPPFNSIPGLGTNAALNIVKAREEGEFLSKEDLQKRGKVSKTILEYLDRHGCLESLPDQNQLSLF
How it was run: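 Reconstituted B. subtilis holoenzyme (Pol III, beta clamp, SSB, primase) was preincubated with compound at room temperature, then given single-stranded circular M13Gori plus dNTPs and NTPs. EDTA-containing PicoGreen stopped the reaction, and dsDNA product was read by fluorescence.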

[4] = molecular target: Tumor susceptibility gene 101 protein (Homo sapiens) (UniProt Q99816); assay: qHTS Validation Assay for Iinhibitors of HIV-1 Budding by Blocking the Interaction of PTAP/TSG101 (AID 485342; calls by dose curve)
Tumor susceptibility gene 101 protein (Homo sapiens), sequence (Q99816 whole entry, looked up, the tested form may be a part): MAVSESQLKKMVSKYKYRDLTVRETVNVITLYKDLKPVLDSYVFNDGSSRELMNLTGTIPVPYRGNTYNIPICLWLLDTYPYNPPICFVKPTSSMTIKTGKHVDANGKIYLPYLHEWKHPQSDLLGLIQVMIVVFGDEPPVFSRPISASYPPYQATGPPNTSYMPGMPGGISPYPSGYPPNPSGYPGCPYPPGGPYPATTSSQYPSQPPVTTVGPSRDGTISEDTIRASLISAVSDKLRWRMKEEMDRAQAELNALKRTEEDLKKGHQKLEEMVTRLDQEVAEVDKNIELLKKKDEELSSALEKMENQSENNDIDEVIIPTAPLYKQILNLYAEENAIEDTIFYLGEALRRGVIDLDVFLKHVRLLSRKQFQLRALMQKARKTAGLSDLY
How it was run: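 Tsg101 binding domain (10 uM final) in pH 7.5 HEPES/NaCl/Tween 20/EDTA/TCEP buffer was mixed with pin-transferred compounds, then FITC-labeled PTAP peptide (50 nM final) was added; after 20 min at r.t., fluorescence polarization was read.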

[5] = molecular target: Beta-2 adrenergic receptor (Homo sapiens) (UniProt P07550); assay: qHTS validation assay of beta-arrestin-biased ligands of beta2-adrenergic receptor (AID 485366)
Beta-2 adrenergic receptor (Homo sapiens), sequence (P07550 whole entry, looked up): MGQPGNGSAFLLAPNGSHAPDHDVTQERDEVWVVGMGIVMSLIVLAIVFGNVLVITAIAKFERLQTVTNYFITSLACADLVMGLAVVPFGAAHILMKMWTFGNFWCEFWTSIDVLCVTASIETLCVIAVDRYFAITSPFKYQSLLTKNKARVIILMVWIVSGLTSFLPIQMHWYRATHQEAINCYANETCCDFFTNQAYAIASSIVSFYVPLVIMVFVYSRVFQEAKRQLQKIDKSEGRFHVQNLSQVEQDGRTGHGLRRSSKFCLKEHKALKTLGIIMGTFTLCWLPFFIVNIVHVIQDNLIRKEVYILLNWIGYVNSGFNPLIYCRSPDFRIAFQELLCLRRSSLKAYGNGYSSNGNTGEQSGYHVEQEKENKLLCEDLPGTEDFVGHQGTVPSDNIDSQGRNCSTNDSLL
How it was run: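 Agonism was measured as beta-arrestin recruitment to recombinant beta2-AR, releasing tTA to drive luciferase. Cells were exposed for 18 hr at 37 degrees C to a series up to 46 microM. %Activity from corrected luminescence gave concentration-response curves.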

[6] = Validation screen for small molecules that induce DNA re-replication in MCF 10A normal breast cells (AID 463097); further: nearly all actives have a fitted effect of over 60% in size
How it was run: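 Readout: Hoechst nuclear fluorescence intensity, 405 ex / 500-530 em, by scanning plate imager; re-replication scored as increase in nuclei with elevated DNA content. Cells exposed to compound 48 hr, 37 C, 5% CO2 beforehand.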

[7] = Quantitative high throughput screen for delayed death inhibitors of the malarial parasite plastid, 96 hour incubation (AID 488745); further: series mostly up to about 29 µM; nearly all actives have a fitted effect of over 70% in size
How it was run: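 Decreased firefly luciferase luminescence indicates inhibited growth of reporter-integrated P. falciparum after two generations (96 h, 37 C, 5% CO2). Infected erythrocytes at 0.1% parasitemia, 2% hematocrit, in Albumax-supplemented RPMI 1640.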

[8] = Quantitative high throughput screen for delayed death inhibitors of the malarial parasite plastid, 48 hour incubation (AID 488752); further: nearly all actives have a fitted effect of over 65% in size
How it was run: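 One-generation (48 h) growth assay: a decrease in luciferase signal from an integrated reporter in P. falciparum-infected red cells (0.1% parasitemia, 2% hematocrit) after compound exposure at 37 C indicates parasite inhibition.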

[9] = qHTS Validation Assay to Find Inhibitors of Chronic Active B-Cell Receptor Signaling (AID 485345; active means well fitted curve in the direction sought with a large enough effect in the main read-out, with a control signal flat, not every such curve was filed as active)
How it was run: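 TMD8 ABC-DLBCL cells stably carrying doxycycline-inducible IkappaBalpha–green luciferase fusion plus unfused red luciferase; compounds 46 uM to 3 nM, 4 h at 37C with doxycycline. Corrected green/red luminescence ratio normalized to 10 uM MG-132 and basal cell wells; curves fitted.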

[10] = molecular target: ATP-dependent 6-phosphofructokinase (Trypanosoma brucei brucei) (UniProt O15648); assay: qHTS Validation Assay to Find Inhibitors of T. brucei phosphofructokinase (AID 485368)
ATP-dependent 6-phosphofructokinase (Trypanosoma brucei brucei), sequence (O15648 whole entry, looked up): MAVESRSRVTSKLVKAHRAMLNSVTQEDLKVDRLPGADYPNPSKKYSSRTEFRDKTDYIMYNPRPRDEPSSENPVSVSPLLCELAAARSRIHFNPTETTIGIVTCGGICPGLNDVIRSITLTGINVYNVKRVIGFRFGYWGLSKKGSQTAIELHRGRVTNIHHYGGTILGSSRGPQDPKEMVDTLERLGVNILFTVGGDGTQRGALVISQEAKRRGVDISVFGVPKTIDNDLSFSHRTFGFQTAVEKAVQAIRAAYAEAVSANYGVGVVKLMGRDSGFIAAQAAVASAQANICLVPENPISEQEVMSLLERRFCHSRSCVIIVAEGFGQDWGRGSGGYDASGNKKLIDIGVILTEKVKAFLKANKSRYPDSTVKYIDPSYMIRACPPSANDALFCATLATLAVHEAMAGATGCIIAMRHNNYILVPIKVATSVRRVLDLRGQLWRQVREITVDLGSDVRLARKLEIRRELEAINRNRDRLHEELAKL
How it was run: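 ADP-Glo luminescence, two-step: residual ATP depleted, then ADP converted to ATP for luciferase. Enzyme 1.25 nM, F6P 0.5 mM, ATP 0.1 mM, pH 8.0 TEA buffer, 45 min RT. Curves fitted and classed by quality and efficacy.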

Measured: outcome

COc1ccc2cc([S+]([O-])Cc3ncc(C)c(OC)c3C)nc2c1
inactive: [1] | [2] | [3] | [4] | [5]

N=c1ccn2c(n1)O[C@H]1[C@@H](O)[C@@H](CO)O[C@H]12
inactive: [6] | [7] | [8]

CN[C@H](CC(C)C)C(=O)N[C@H]1C(=O)N[C@@H](CC(N)=O)C(=O)N[C@@H]2C(=O)N[C@H]3C(=O)N[C@H](C(=O)N[C@H](C(=O)O)c4cc(O)cc(O)c4-c4cc3ccc4O)[C@H](O)c3ccc(c(Cl)c3)Oc3cc2cc(c3O[C@@H]2O[C@H](CO)[C@@H](O)[C@H](O)[C@@H]2O[C@H]2C[C@](C)(N)[C@H](O)[C@H](C)O2)Oc2ccc(cc2Cl)[C@H]1O
inactive: [1] | [2] | [3] | [4] | [9] | [5]

O=c1[nH]c(=O)n([C@H]2C[C@@H](O)[C@@H](CO)O2)cc1C=CBr
inactive: [1] | [2] | [3] | [4] | [9] | [5] | [10]
